Consider 5 compounds from PubChem BioAssay (NCI).

Values joined by “and” are separate entries in the source; they are usually repeats but may differ in a detail not shown here. Identical values can stand only once. About 83,000 compounds went through this panel and 20% of them were active in at least one assay; those are over-represented in the sample as a whole.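 Step 1: grow cells in 96-well plates. Step 2: add test compound at a single concentration. Step 3: incubate 48 h. Step 4: record percent growth.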 Active and inactive are the calls of the source. How the source made its calls: active means growth percent below 10; inactive means the rest.

Some test systems named below: SR leukemia; OVCAR-8 ovarian; OVCAR-5 ovarian; OVCAR-4 ovarian; SK-OV-3 ovarian; IGROV1 ovarian; OVCAR-3 ovarian; HS 578T breast; NCI/ADR-RES ovarian; T-47D breast; BT-549 breast; MDA-MB-435 melanoma; SW-620 colon; MCF7 breast; HCT-116 colon; HCC-2998 colon; KM12 colon; RPMI-8226 leukemia.
Assay in all cases: NCI-60 one-dose screen, 48 h (100 = growth as untreated, 0 = no growth, -100 = all killed)
Details in all cases: 10 µM unless noted

Take `O=S(=O)(Nc1ccccc1)C1CCCCC1`: the growth in the experiment on SR leukemia is 92.1% (inactive) and 90.5% (inactive); in the experiment with OVCAR-8 ovarian, 110% (inactive) and 108% (inactive); with OVCAR-5 ovarian it was 107% (inactive) and 104% (inactive); with OVCAR-4 ovarian, 108% (inactive) and 117% (inactive); in the experiment on SK-OV-3 ovarian, 107% (inactive) and 103% (inactive); in the experiment on IGROV1 ovarian, 105% (inactive) and 127% (inactive). For the same compound, the growth is 111% (inactive) and 104% (inactive) in the experiment with OVCAR-3 ovarian; 123% (inactive) and 108% (inactive) in the experiment on HS 578T breast; 112% (inactive) and 105% (inactive) in the experiment with NCI/ADR-RES ovarian; 116% (inactive) and 105% (inactive) in the experiment with T-47D breast; 121% (inactive) with BT-549 breast; 107% (inactive) and 102% (inactive) in the experiment on MDA-MB-435 melanoma. Moreover, the growth in the experiment with SW-620 colon was 106% (inactive) and 107% (inactive); in the experiment on MCF7 breast, 94.2% (inactive) and 104% (inactive); with HCT-116 colon, 99.6% (inactive) and 107% (inactive); with HCC-2998 colon, 116% (inactive) and 106% (inactive); in the experiment on KM12 colon it was 106% (inactive) and 112% (inactive).
Turning to `Nc1ncnc2c1ncn2C1CC(O)C(CO)O1` (configuration not stated), the growth in the experiment with SR leukemia is 110% (inactive) and 95% (inactive); in the experiment with OVCAR-8 ovarian it was 102% (inactive) and 109% (inactive); with OVCAR-5 ovarian, 103% (inactive) and 116% (inactive); in the experiment on OVCAR-4 ovarian, 113% (inactive) and 107% (inactive); with IGROV1 ovarian it was 116% (inactive); with OVCAR-3 ovarian, 127% (inactive) and 109% (inactive). Besides, the growth in the experiment with HS 578T breast was 107% (inactive) and 153% (inactive); in the experiment on NCI/ADR-RES ovarian it was 104% (inactive) and 113% (inactive); in the experiment with T-47D breast, 112% (inactive) and 99.1% (inactive); in the experiment on MDA-MB-435 melanoma it was 105% (inactive) and 107% (inactive); in the experiment on SW-620 colon, 115% (inactive) and 105% (inactive); in the experiment on MCF7 breast it was 96.1% (inactive) and 97.1% (inactive). The growth in the experiment on HCT-116 colon is 103% (inactive) and 100% (inactive); in the experiment with HCC-2998 colon, -17.3% (active) and 119% (inactive); in the experiment on KM12 colon, 114% (inactive) and 107% (inactive).
Turning to `S=C(S)N1CCCC1`, the growth was 93% (inactive) and 91.3% (inactive) in the experiment with RPMI-8226 leukemia; 106% (inactive) and 94.1% (inactive) with OVCAR-8 ovarian; 112% (inactive) and 113% (inactive) in the experiment on OVCAR-5 ovarian; 117% (inactive) and 96.8% (inactive) in the experiment with OVCAR-4 ovarian; 116% (inactive) and 112% (inactive) in the experiment with SK-OV-3 ovarian; 58.9% (inactive) and 56.5% (inactive) in the experiment with IGROV1 ovarian. Also, the growth in the experiment with OVCAR-3 ovarian was 69.5% (inactive) and 100% (inactive); with HS 578T breast it was 106% (inactive); with NCI/ADR-RES ovarian it was 107% (inactive) and 99.1% (inactive); with T-47D breast, 98.4% (inactive) and 89% (inactive); with BT-549 breast, 91% (inactive) and 114% (inactive); in the experiment on MDA-MB-435 melanoma it was 109% (inactive) and 90.9% (inactive). Also, the growth in the experiment with SW-620 colon is 96.2% (inactive) and 84.8% (inactive); in the experiment on MCF7 breast, 72.9% (inactive) and 61.8% (inactive); in the experiment with HCT-116 colon it was 89.7% (inactive) and 86.2% (inactive); in the experiment with HCC-2998 colon, 113% (inactive) and 94.9% (inactive); in the experiment on KM12 colon it was 90.4% (inactive) and 93.9% (inactive).
As for `CC(=O)Oc1cc(C(=O)O)cc(OC(C)=O)c1OC(C)=O`, the growth in the experiment with SR leukemia was 117% (inactive) and 101% (inactive); with OVCAR-8 ovarian, 103% (inactive) and 99.9% (inactive); with OVCAR-5 ovarian it was 117% (inactive) and 94.9% (inactive); with OVCAR-4 ovarian, 109% (inactive) and 97% (inactive); with IGROV1 ovarian, 130% (inactive) and 95.8% (inactive); in the experiment on OVCAR-3 ovarian, 105% (inactive). Moreover, the growth is 99.5% (inactive) and 112% (inactive) in the experiment with HS 578T breast; 103% (inactive) and 96.7% (inactive) in the experiment on NCI/ADR-RES ovarian; 101% (inactive) and 98.5% (inactive) in the experiment with T-47D breast; 110% (inactive) and 102% (inactive) in the experiment with BT-549 breast; 116% (inactive) and 106% (inactive) in the experiment with MDA-MB-435 melanoma; 103% (inactive) and 107% (inactive) with SW-620 colon. Moreover, the growth is 102% (inactive) and 93% (inactive) with MCF7 breast; 100% (inactive) and 90.3% (inactive) in the experiment on HCT-116 colon; 102% (inactive) and 100% (inactive) in the experiment on HCC-2998 colon; 112% (inactive) and 106% (inactive) in the experiment on KM12 colon.
In the case of `Fc1ccccc1Nc1n[nH]c(=S)s1`, the growth in the experiment with RPMI-8226 leukemia was 110% (inactive); in the experiment on OVCAR-8 ovarian it was 103% (inactive); in the experiment on OVCAR-5 ovarian it was 99.2% (inactive); in the experiment on OVCAR-4 ovarian, 122% (inactive); in the experiment with SK-OV-3 ovarian, 110% (inactive); with IGROV1 ovarian it was 126% (inactive). Also, the growth with OVCAR-3 ovarian was 107% (inactive); in the experiment on HS 578T breast it was 107% (inactive); in the experiment with NCI/ADR-RES ovarian, 115% (inactive); in the experiment with T-47D breast, 103% (inactive); in the experiment with BT-549 breast, 112% (inactive); with MDA-MB-435 melanoma it was 117% (inactive). Further, the growth is 105% (inactive) in the experiment on SW-620 colon; 105% (inactive) in the experiment with MCF7 breast; 98% (inactive) with HCT-116 colon; 110% (inactive) in the experiment on HCC-2998 colon; 104% (inactive) with KM12 colon.
